Test results published in PubChem BioAssay AID1942 (Johns Hopkins Ion Channel Center, 2009).
In all, about 2,400 compounds went through this assay and about 580 (24%) were called active.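 How the source made its calls: active means activity change at or above the mean plus 3 SD of buffer wells without dofetilide, per plate; inactive means the rest.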 A selection follows.

Target: Potassium voltage-gated channel subfamily KQT member 2 (Rattus norvegicus) (UniProt O88943)
Assay: rat KCNQ2 channel activation by compounds alone, confirmation, counter-screen for hERG block protector project, cell-based, CHO, FluxOR thallium flux (AID 1942);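 further: normalized value minus buffer-control mean plus three SD of buffer wells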
Conditions: CHO-KCNQ2 cells, FluxOR thallium flux fluorescence; at 10 µM; active compounds read high

Sequence of Potassium voltage-gated channel subfamily KQT member 2 (Rattus norvegicus) (O88943 whole entry, looked up): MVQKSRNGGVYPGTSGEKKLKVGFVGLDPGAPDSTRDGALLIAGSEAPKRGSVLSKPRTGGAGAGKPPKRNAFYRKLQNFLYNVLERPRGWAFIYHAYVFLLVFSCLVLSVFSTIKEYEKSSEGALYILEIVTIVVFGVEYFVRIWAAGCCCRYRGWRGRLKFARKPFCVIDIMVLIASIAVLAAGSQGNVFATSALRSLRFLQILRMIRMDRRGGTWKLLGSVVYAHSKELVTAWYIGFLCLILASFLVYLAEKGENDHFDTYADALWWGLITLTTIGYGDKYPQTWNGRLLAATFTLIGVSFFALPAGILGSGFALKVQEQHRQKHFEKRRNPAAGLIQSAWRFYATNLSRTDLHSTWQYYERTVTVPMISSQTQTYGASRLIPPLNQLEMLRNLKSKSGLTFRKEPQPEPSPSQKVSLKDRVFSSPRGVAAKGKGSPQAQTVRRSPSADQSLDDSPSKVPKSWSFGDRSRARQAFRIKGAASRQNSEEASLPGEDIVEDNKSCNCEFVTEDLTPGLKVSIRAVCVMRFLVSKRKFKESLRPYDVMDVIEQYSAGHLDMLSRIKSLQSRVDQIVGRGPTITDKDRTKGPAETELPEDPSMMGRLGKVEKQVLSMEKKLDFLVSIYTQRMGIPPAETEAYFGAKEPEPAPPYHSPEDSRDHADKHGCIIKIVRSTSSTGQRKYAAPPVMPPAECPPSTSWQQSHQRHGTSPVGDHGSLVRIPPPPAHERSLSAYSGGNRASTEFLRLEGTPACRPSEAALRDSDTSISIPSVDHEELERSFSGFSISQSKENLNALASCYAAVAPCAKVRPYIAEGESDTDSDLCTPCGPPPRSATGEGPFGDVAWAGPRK

SMILES | activity change, less the hit threshold
COc1cccc(C=NCC(C)N=Cc2cccc(OC)c2O)c1O (stereo not drawn) | -2.9% (inactive)
O=c1[nH]c(N2CCN(c3ccccc3)CC2)nc2c1CCCC2 | -11.1% (inactive)
Cc1ccc(Cc2c[nH]c(=S)s2)cc1 | 52.8% (active)
Cc1cc(S(=O)(=O)Nc2ccc(C(=O)N3CCN(C(=O)c4ccco4)CC3)cc2)ccc1F | 3.4% (active)
COC(=O)c1c(NC(=O)C2CC=CCC2C(=O)O)sc(C)c1C (stereo not drawn) | -12.3% (inactive)
O=C(NCC1CCS(=O)(=O)C1)Oc1ccccc1 (stereo not drawn) | -12.4% (inactive)
CCC(=O)N1c2ccc(C)cc2C2=NNC(=S)NC21O (stereo not drawn) | -16.9% (inactive)
CC1=CN2C(=N)/C(=C/c3ccc(Sc4ccc(Cl)cc4)o3)C(=O)N=C2S1 | -17.8% (inactive)
CCOc1ccc(-n2c(C)c(C(C)=O)c3cc(O)ccc32)cc1 | -2.3% (inactive)
Cc1[nH]c(-c2ccccn2)nc(=S)c1Cl | 92% (active)
CCCN1Cc2cccc(C(=O)NCc3cccs3)c2C1=O | -23.8% (inactive)
CCC(=O)Nc1ccc(N2CCOCC2)c(S(=O)(=O)Nc2ccc(OC)cc2)c1 | -22.6% (inactive)
CSC(=S)N/N=C/c1ccc(Br)cc1 | -6.8% (inactive)
CC1Cc2ccccc2N1C(=S)NC(=O)c1cccc(Br)c1 (stereo not drawn) | 121% (active)
CCCOc1ccc(C(=O)NNC(=S)NC(=O)c2cccs2)cc1 | -34.1% (inactive)
S=c1nc(Cc2ccc(Cl)cc2)[nH]c2ccccc12 | 28.2% (active)
COC(=O)CNC(=S)NC(=O)c1ccc(C(C)(C)C)cc1 | -13% (inactive)
S=c1[nH]cnc2scc(-c3ccccc3)c12 | 44.9% (active)
Cc1ccc2nsnc2c1S(=O)(=O)Nc1cccc2nsnc12 | 3.5% (active)
O=c1[nH]c(C(Cl)(Cl)Cl)nc2ccc3ccccc3c12 | 15.1% (active)
CC(Oc1ccccc1F)C(=O)NC1CCS(=O)(=O)C1 (stereo not drawn) | -17.8% (inactive)
CN(Cc1ccsc1)C(=O)CCc1nnc(Cc2c[nH]c3ccccc23)o1 | -10.9% (inactive)
CC(C)n1c(=S)[nH]c2scc(-c3cccs3)c2c1=O | 97.6% (active)
Oc1c(N=NC(=S)Nc2ccccc2F)c2ccccc2n1Cc1ccccc1F | -12.8% (inactive)
CCOC(=O)Cc1csc(NC(=S)NC(=O)c2ccc(C)cc2)n1 | -3.1% (inactive)

SMILES | activity change, less the hit threshold
CNC(=O)c1c(O)c2cccc3c2n(c1=O)CC3 | -22.2% (inactive)
CCOC(=O)c1nnsc1NC(C)=O | -19.7% (inactive)
CCOC(=O)c1[nH]cnc1C(=O)Nc1ccc([N+](=O)[O-])cc1 | -11.7% (inactive)
O=C(CN1C(=O)S/C(=C\c2cc(Cl)c(O)c(Cl)c2)C1=O)Nc1ccccc1 | -30.2% (inactive)
COc1ccccc1C(=O)COC(=O)c1ccc(-n2cnnn2)cc1 | -14.7% (inactive)
Cc1cccc(N2CCN(C(=O)CNC(=O)c3cccc([N+](=O)[O-])c3)CC2)c1C | -27.6% (inactive)
O=C(NCC(c1cccs1)N1CCOCC1)c1cc(S(=O)(=O)N2CCOCC2)ccc1F (stereo not drawn) | -15.4% (inactive)
CCn1c(O)c(N=NC(=O)CNC(=O)c2ccccc2F)c2ccccc21 | -8.6% (inactive)
OCCN1CCN(c2ncnc3c2sc2nc(N4CCOCC4)c4c(c23)CCC4)CC1 | -19.1% (inactive)
CC(=O)NC1C(Oc2ccccc2C)OC(CO)C(O)C1O (stereo not drawn) | -8.8% (inactive)
O=C(CCSCCc1ccccn1)Nc1cccc([N+](=O)[O-])c1 | -11.2% (inactive)
Cc1cc(S(=O)(=O)N2CCOCC2)ccc1OCC(=O)NCc1ccco1 | -12.9% (inactive)
COCCn1c(=S)[nH]c2sc3c(c2c1=O)CCC(C)C3 (stereo not drawn) | 51.5% (active)
CC(NS(=O)(=O)c1ccccc1)C(N)=O (stereo not drawn) | -21.1% (inactive)
O=C(CN1C(=O)c2cccc3cccc1c23)Nc1cccnc1 | -28.6% (inactive)
CC(=O)c1c(NC(=O)c2ccccc2)[nH]c(-c2ccccc2)nc1=S | 7% (active)
CCNC(=S)Nc1nc2c(cc1C(=O)OCC)CCCC2 | 6.4% (active)
CCOc1ccc(/C=C2/SC(=O)NC2=S)cc1 | 83.5% (active)
O=c1ccn(Cc2ccc(F)cc2)c2ccnc(C(F)(F)F)c12 | -16.3% (inactive)
CCn1ccnc1CN1CCCC(CO)(Cc2cccc(OC)c2)C1 (stereo not drawn) | -24.6% (inactive)
CCOC(=O)c1c(CC(C)C)csc1NC(=O)c1ccccc1C(=O)O | -7.7% (inactive)
CCOC(=O)C(=CNc1ccc(OC)cc1[N+](=O)[O-])C(=O)OCC | -13.9% (inactive)
COCCCn1c(=S)[nH]c2sc3c(c2c1=O)CCCC3 | 40.5% (active)
Cc1ccc(-c2nc(CSCC(=O)N3CCOCC3)c(C)o2)cc1 | -25.1% (inactive)
Cc1ccc(C2c3c(-c4ccccc4O)n[nH]c3C(=O)N2Cc2ccncc2)cc1 (stereo not drawn) | -18.8% (inactive)

SMILES | activity change, less the hit threshold
Fc1cccc(/C=N/Nc2ccc3ccccc3n2)c1 | -17.9% (inactive)
O=[N+]([O-])c1cc(Cl)cc(/C=N/NC(=S)Nc2ccc(S(=O)(=O)N3CCOCC3)cc2)c1O | 29.8% (active)
Cc1cccc(-n2cc(-c3ccccc3)[nH]c2=S)c1 | -16.2% (inactive)
CC(C)C(=O)Nc1c(-c2ccccc2F)c(=O)c2ccccc2n1C | -21.5% (inactive)
CCN1C(=O)/C(=C/N2CCc3ccccc32)SC1=S | -17.3% (inactive)
CCN(CC)CCCNC(=O)c1cn(-c2cccc(OC)c2)c(=O)c2ccccc12 | -18.5% (inactive)
Cc1ccccc1NC(=O)CC1S/C(=N/c2nccs2)N(C)C1=O (stereo not drawn) | -17.1% (inactive)
COc1cccc(OCC(=O)NNC(=O)C(=O)Nc2cccc(C)c2)c1 | 33.1% (active)
COc1ccc(NC(=O)c2cc(S(=O)(=O)N3CCOCC3)ccc2N2CCOCC2)cc1 | -16.6% (inactive)
Cc1ccc(S(=O)(=O)N2CCOCC2)cc1NC(=O)COC(=O)c1cccnc1Cl | -22.8% (inactive)
COC(=O)c1cccc(/C=N/NC(N)=S)c1O | -2.4% (inactive)
Cc1n[nH]c(C)c1CCNC(=O)C1CCC(=O)N(Cc2ccccc2F)C1 (stereo not drawn) | -14% (inactive)
O=C(O)c1ccc(S(=O)(=O)/N=C2\C=C(Nc3ccccc3F)C(=O)c3ccccc32)cc1 | 3.9% (active)
CC(C)OC(=O)c1c(NC(=O)c2ccco2)sc2c1CCCCC2 | -27.5% (inactive)
Cc1nn(C)cc1C(=O)Nc1ccc2c(c1)OCCO2 | -19.7% (inactive)
C=CCc1cccc(C2Nc3ccccc3C(=O)N2O)c1O (stereo not drawn) | -12.4% (inactive)
O=c1oc2ccccc2c(Cl)c1CN1CCCCC1 | 8.6% (active)
CCCN1C(=O)/C(=C/c2ccc(C)s2)NC1=S | 80.4% (active)
CCCCN(C(=O)CC1CCCC1)c1c(N)n(CC(C)C)c(=O)[nH]c1=O | -9.9% (inactive)
C=CCn1c(O)c(N=NC(=S)Nc2ccccc2F)c2cc(S(=O)(=O)N3CCOCC3)ccc21 | -16.8% (inactive)
Fc1ccc(N2CCN(c3ccc4c(C(F)(F)F)cc(C(F)(F)F)nc4n3)CC2)cc1 | -19.8% (inactive)
O=C(Cn1c(=O)oc2ccccc21)Nc1ccc(F)c(F)c1 | -17.1% (inactive)
COC(=O)Sc1nnc(-c2ccc(Br)cc2)o1 | -1.8% (inactive)
O=[N+]([O-])c1ccccc1OCCNCc1ccccc1 | -14.6% (inactive)
CCCCNC(=S)NNC(=O)c1ccc2c(c1)OCO2 | -24.3% (inactive)

SMILES | activity change, less the hit threshold
Clc1ccc(Cc2ccccc2)nn1 | -12.9% (inactive)
COCCNC(=O)CN(C(=O)c1ccc(N2CCCC2)nc1)c1ccccc1 | -18.5% (inactive)
CCCNS(=O)(=O)c1ccc(OCC(=O)Nc2ccc3c(c2)OCCO3)cc1 | -11.5% (inactive)
CC1=NN(c2nc(-c3ccccc3)cs2)C(=O)C1N=Nc1ccccc1 (stereo not drawn) | -28% (inactive)
O=C1NC(=O)/C(=C/c2cc3c(cc2Br)OCO3)S1 | -28.6% (inactive)
CC(C)c1cccc(C(C)C)c1NC(=O)COC(=O)[C@H](C)NC(N)=O | -17.5% (inactive)
Nc1nonc1-n1nnc(C(=O)N/N=C/c2cccc(Cl)c2Cl)c1CN1CCCC1 | -9.3% (inactive)
Cc1nn(-c2ccccc2)c(N2CCCC2)c1/C=N/O | -13.5% (inactive)
COC(=O)c1ccc(NC(=O)COC(=O)C2CC(=O)N(Cc3ccccc3)C2)cc1 (stereo not drawn) | -26.7% (inactive)
O=C(Nc1nc(=O)c2ccccc2s1)c1ccc(Cl)cc1 | -5.6% (inactive)
Cc1c(-c2ccn[nH]2)cc(NC(=O)c2ccc(Cl)cc2)c(=O)n1N | -24.4% (inactive)
COc1cccc(C(=O)CC(=O)C(=O)Nc2ccc(C)cc2Cl)c1 | 10.8% (active)
Cc1ccccc1OCC(=O)N=Nc1c(O)n(C)c2ccccc12 | -2.4% (inactive)
Cn1c(=O)c(Sc2ccccc2)c(O)c2ccccc21 | -8.1% (inactive)
Cc1ccc(-c2cccc(C3CC=CC4C3C(=O)N(Cc3ccccc3)C4c3ccc4ccccc4c3)c2)cc1 (stereo not drawn) | -15.4% (inactive)
O=C(OCC(=O)N1CCOCC1)c1ccc(Cl)cc1[N+](=O)[O-] | -13.6% (inactive)
O=C(N/N=C/c1ccc(-c2ccccc2)o1)c1ccccc1O | -5.7% (inactive)
C[n+]1ccccc1/C=C/c1ccc(C#N)cc1 | -12.2% (inactive)
CCCCSc1nnc(CCC)n1N | -8.4% (inactive)
Cc1ccc(C(=O)Nc2sc3c(c2C(=O)O)CCCCC3)o1 | -23.9% (inactive)
CN(C)CCOC(=O)C1(c2ccccc2)CCCC1 | -12.9% (inactive)
N#Cc1c(NC(=O)c2cc(-n3cnnc3)ccc2Cl)sc2c1CCCC2 | -10.6% (inactive)
COc1ccccc1NC(=S)NC(=O)c1ccc(-c2ccc(Cl)cc2)o1 | -6.4% (inactive)
